Compounds without any hit were thinned out: in the full panel of roughly 83,000, 20% have a hit.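 Treatment: one concentration, 48 hours, 96-well format. Scoring: percent growth, with anything below 10 considered active.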 The source made the active and inactive calls.
Columns and labels:
Test in all cases: NCI-60 one-dose screen, 48 h (100 = growth as untreated, 0 = no growth, -100 = all killed)
Settings in all cases: 10 µM unless noted
NCI-H23 lung = test system: NCI-H23 lung
NCI-H226 lung = test system: NCI-H226 lung
NCI-H322M lung = test system: NCI-H322M lung
HOP-62 NSCLC = test system: HOP-62 NSCLC
NCI-H460 lung = test system: NCI-H460 lung
HOP-92 NSCLC = test system: HOP-92 NSCLC
NCI-H522 lung = test system: NCI-H522 lung
A549/ATCC NSCLC = test system: A549/ATCC NSCLC
786-0 renal = test system: 786-0 renal

Measured: growth

N#Cc1cnn2c(-c3ccc(Cl)cc3)nc(NC3CC3)nc12
inactive: NCI-H23 lung 90.9% | NCI-H226 lung 97.4% | NCI-H322M lung 87.5% | HOP-62 NSCLC 98.3% | NCI-H460 lung 100% | HOP-92 NSCLC 97.5% | NCI-H522 lung 90.6% | A549/ATCC NSCLC 84.4% | 786-0 renal 89.8%

Cc1cc(N(CCCNc2ccnc3cc(Cl)ccc23)Cc2ccccn2)nc(N2CCCC2)n1
inactive: NCI-H23 lung 78.3% | NCI-H226 lung 89.6% | NCI-H322M lung 75.9% | HOP-62 NSCLC 68.4% | NCI-H460 lung 66.4% | HOP-92 NSCLC 59.7% | NCI-H522 lung 88% | A549/ATCC NSCLC 70.8% | 786-0 renal 73.5%

Cc1cc(-c2ccccc2)cc(SC#N)[n+]1[O-]
inactive: NCI-H23 lung 55.9% | NCI-H226 lung 69.4% | NCI-H322M lung 50.5% | HOP-62 NSCLC 40.2% | NCI-H460 lung 19% | HOP-92 NSCLC 82.2% | NCI-H522 lung 39.2% | A549/ATCC NSCLC 33.7% | 786-0 renal 41.1%

COc1ccc(-c2nc3ccccn3c2/C=C/C(=O)c2cc(OC)c(OC)c(OC)c2)cc1
inactive: NCI-H23 lung 45.1% | NCI-H226 lung 71.7% | NCI-H322M lung 73.2% | HOP-62 NSCLC 70.8% | NCI-H460 lung 34.4% | HOP-92 NSCLC 22.7% | NCI-H522 lung 26.7% | A549/ATCC NSCLC 55.8% | 786-0 renal 63.1%

Nc1nc(N)c(-c2ccc(Cl)cc2)c(/C=C/c2ccc([N+](=O)[O-])cc2)n1
inactive: NCI-H23 lung 90.8% | NCI-H226 lung 91.4% | NCI-H322M lung 46.8% | HOP-62 NSCLC 100% | NCI-H460 lung 11.4% | HOP-92 NSCLC 76.1% | NCI-H522 lung 97.4% | A549/ATCC NSCLC 47.9% | 786-0 renal 99.3%

COc1cccc(CCC2CCCN(c3cc(C)nc(N)n3)C2)c1 (centres undefined)
active: NCI-H522 lung 2.3%
inactive: NCI-H23 lung 22.1% | NCI-H226 lung 55.9% | NCI-H322M lung 40% | HOP-62 NSCLC 59.4% | NCI-H460 lung 14.3% | HOP-92 NSCLC 23% | A549/ATCC NSCLC 29.1% | 786-0 renal 19%

CN1CCN(C(=O)[C@]23CCC(C)(C)C[C@@H]2C2=CC[C@@H]4[C@@]5(C)Cc6c([nH]c7ccccc67)C(C)(C)[C@@H]5CC[C@@]4(C)[C@]2(C)CC3)CC1
inactive: NCI-H23 lung 93.3% | NCI-H226 lung 86.9% | NCI-H322M lung 88.6% | HOP-62 NSCLC 80% | NCI-H460 lung 75.8% | HOP-92 NSCLC 70.7% | NCI-H522 lung 78.2% | A549/ATCC NSCLC 69.4% | 786-0 renal 74.4%

N=C(N)c1ccc(-c2ccc(-c3ccc(Cl)cc3Cl)o2)nc1
inactive: NCI-H23 lung 78% | NCI-H226 lung 96.9% | NCI-H322M lung 30.7% | HOP-62 NSCLC 29.1% | HOP-92 NSCLC 77.4% | NCI-H522 lung 30%
active: NCI-H460 lung -63.2% | A549/ATCC NSCLC 6.38% | 786-0 renal -22%

CCn1c(Sc2nnc(Nc3ccccc3)s2)nc2c1c(=O)n(C)c(=O)n2C
inactive: NCI-H23 lung 88.2% | NCI-H226 lung 102% | NCI-H322M lung 91.4% | HOP-62 NSCLC 93.5% | NCI-H460 lung 106% | HOP-92 NSCLC 61.5% | NCI-H522 lung 114% | A549/ATCC NSCLC 99.9% | 786-0 renal 93.2%

C=C1c2c(C)nn(-c3ccc(O)cc3)c2N(C)C23C[C@@H]1C1(C)c4c(C)nn(-c5ccc(O)cc5)c4N(C)C(C)(C[C@H]12)C3 (some centres undefined)
inactive: NCI-H23 lung 50.4% | NCI-H226 lung 11.8% | NCI-H322M lung 59.4% | HOP-62 NSCLC 37% | NCI-H460 lung 20.1% | NCI-H522 lung 20.7% | A549/ATCC NSCLC 31.3% | 786-0 renal 34.3%
active: HOP-92 NSCLC 7.18%

Fc1ccc(Nc2ccc3cc(OCCCN4CCOCC4)ccc3n2)cc1F
active: NCI-H522 lung -21.4%
inactive: NCI-H23 lung 55.7% | NCI-H226 lung 76.8% | NCI-H322M lung 71.4% | HOP-62 NSCLC 65.9% | NCI-H460 lung 36.6% | HOP-92 NSCLC 52.8% | A549/ATCC NSCLC 42.9% | 786-0 renal 48.6%

C=C(CNCCc1ccc(O)cc1)[C@@H]1CC[C@]2(COC3CCCCO3)CC[C@]3(C)[C@H](CC[C@@H]4[C@@]5(C)CCC(N)C(C)(C)[C@@H]5CC[C@]43C)[C@@H]12 (some centres undefined)
active: NCI-H23 lung -89.1% | NCI-H226 lung -59.1% | NCI-H322M lung -95.1% | HOP-62 NSCLC -91.4% | NCI-H460 lung -84.2% | HOP-92 NSCLC -73.9% | NCI-H522 lung -84.3% | A549/ATCC NSCLC -86.2% | 786-0 renal -79.4%

CC1(C)N=C(N)N=C(N)N1c1ccc(Cl)c(Cl)c1
inactive: NCI-H23 lung 19.2% | NCI-H226 lung 52.1% | NCI-H322M lung 52.7% | HOP-62 NSCLC 16.4% | NCI-H460 lung 17% | HOP-92 NSCLC 72.3% | NCI-H522 lung 45.3% | A549/ATCC NSCLC 30.1%
active: 786-0 renal 9.73%

CNC(=O)c1cc(Oc2ccc3nc(NC(=O)Nc4cc(C(F)(F)F)cc(C(F)(F)F)c4)sc3c2)ccn1
active: NCI-H23 lung -67.9% | NCI-H226 lung -13.7% | NCI-H322M lung -46.6% | HOP-62 NSCLC -70.5% | NCI-H460 lung -57.5% | HOP-92 NSCLC -54.6% | NCI-H522 lung -71.9% | A549/ATCC NSCLC -71.4% | 786-0 renal -64%

CS(=O)(=O)c1ccc(-c2[nH]c3ccc(F)cc3c2/C=N/O)cc1
inactive: NCI-H23 lung 94.3% | NCI-H226 lung 92.8% | NCI-H322M lung 90.1% | HOP-62 NSCLC 80.7% | NCI-H460 lung 105% | HOP-92 NSCLC 87.6% | NCI-H522 lung 82% | A549/ATCC NSCLC 82% | 786-0 renal 95.8%

CCCCOC(=O)c1ccc(NC(=O)C(C)N2CCOCC2)cc1 (centres undefined)
inactive: NCI-H23 lung 98.5% | NCI-H226 lung 84.3% | NCI-H322M lung 95.7% | HOP-62 NSCLC 99.5% | NCI-H460 lung 105% | HOP-92 NSCLC 76.7% | NCI-H522 lung 67.9% | A549/ATCC NSCLC 97.3% | 786-0 renal 99.1%

CN(CCC(=O)/C(=C\c1ccccc1)c1ccc(Cl)cc1)Cc1ccccc1
active: NCI-H522 lung -45.9% | 786-0 renal -64.5%
inactive: NCI-H23 lung 29.2% | NCI-H226 lung 65.6% | NCI-H322M lung 71.2% | HOP-62 NSCLC 47.6% | NCI-H460 lung 42.2% | HOP-92 NSCLC 82.9% | A549/ATCC NSCLC 85.9%

COc1ccc(-c2nnc(SCC(=O)NC3=NN=C(c4ccccc4)CS3)o2)cc1
inactive: NCI-H23 lung 103% | NCI-H226 lung 93.8% | NCI-H322M lung 102% | HOP-62 NSCLC 86.2% | NCI-H460 lung 101% | HOP-92 NSCLC 98.5% | NCI-H522 lung 93.3% | A549/ATCC NSCLC 74.7% | 786-0 renal 101%

O=C(NC(=S)Nc1ccc(-c2nc3ccccc3[nH]2)cc1)c1ccc2ccccc2c1
inactive: NCI-H23 lung 58.1% | NCI-H226 lung 51.1% | NCI-H322M lung 21.5% | NCI-H522 lung 63.2% | A549/ATCC NSCLC 26.3%
active: HOP-62 NSCLC 8.8% | NCI-H460 lung 5.41% | HOP-92 NSCLC -1.16% | 786-0 renal -67.5%

Cc1ccc(NC(=O)C(Cl)Cl)cc1
inactive: NCI-H23 lung 95.8% | NCI-H226 lung 79.1% | NCI-H322M lung 84.1% | HOP-62 NSCLC 98.4% | NCI-H460 lung 102% | HOP-92 NSCLC 98.2% | NCI-H522 lung 80.9% | A549/ATCC NSCLC 90.8% | 786-0 renal 104%

CN(C)CCOC(=O)Nc1ccc(Cl)cc1
inactive: NCI-H23 lung 102% | NCI-H226 lung 88.8% | NCI-H322M lung 92.2% | HOP-62 NSCLC 88.4% | NCI-H460 lung 106% | HOP-92 NSCLC 85.5% | NCI-H522 lung 64.9% | A549/ATCC NSCLC 94.7% | 786-0 renal 94.2%

COc1cc2ccccc2cc1C(=O)NC(=S)Nc1ccc(-c2nc3ccccc3[nH]2)cc1
inactive: NCI-H23 lung 72.9% | NCI-H226 lung 102% | NCI-H322M lung 90.9% | HOP-62 NSCLC 79.9% | NCI-H460 lung 69.1% | HOP-92 NSCLC 93.7% | NCI-H522 lung 89.6% | A549/ATCC NSCLC 92.1% | 786-0 renal 38%

CSc1ncc(C)c(Nc2ccc(Cl)cc2)n1
inactive: NCI-H23 lung 99.6% | NCI-H226 lung 104% | NCI-H322M lung 106% | HOP-62 NSCLC 111% | NCI-H460 lung 103% | HOP-92 NSCLC 73.6% | NCI-H522 lung 80.1% | A549/ATCC NSCLC 96.4% | 786-0 renal 91.9%

Cc1c2c(cn1Cc1ccccc1)CCc1cn(C)nc1-2
inactive: NCI-H23 lung 63.7% | NCI-H226 lung 95.3% | NCI-H322M lung 107% | HOP-62 NSCLC 92.1% | NCI-H460 lung 93.3% | HOP-92 NSCLC 40% | NCI-H522 lung 78.3% | A549/ATCC NSCLC 89.8% | 786-0 renal 81.8%

CCC(=O)OC1=C(C)SC2=NC(c3ccc(Cl)c(Cl)c3)=CC(c3cc(OC)c(OC)c(OC)c3)N21 (centres undefined)
inactive: NCI-H23 lung 98.5% | NCI-H226 lung 95% | NCI-H322M lung 97.4% | HOP-62 NSCLC 95.9% | NCI-H460 lung 108% | HOP-92 NSCLC 67.9% | NCI-H522 lung 97.8% | A549/ATCC NSCLC 105% | 786-0 renal 104%

CCCN1CCN(c2ccc3nc(-c4ccc5nc(-c6cc(OC)c(OC)c(OC)c6)[nH]c5c4)[nH]c3c2)CC1
inactive: NCI-H23 lung 80.1% | NCI-H226 lung 81.7% | NCI-H322M lung 94% | HOP-62 NSCLC 84.3% | NCI-H460 lung 93.2% | HOP-92 NSCLC 70.5% | NCI-H522 lung 41.1% | A549/ATCC NSCLC 106% | 786-0 renal 77.3%

— PubChem BioAssay (NCI)
